Records with an inconclusive call do not appear. Activity calls are given as the source filed them. Calls come from the whole dose curve; as a rule, active = well fitted curve in the direction sought with a large enough effect in the repeat runs; inconclusive = weak or mixed curves; inactive = no such curve, though single readings can be large; an effect the other way counts as inactive or inconclusive.
Tests used:
[1] = A CellTox Green Cytotoxicity Assay to monitor cytotoxicity in HepG2 cells - 16 hour (AID 1224876); note: nearly all actives have a fitted effect of over 45% in size; note: potency is the fitted concentration of half-maximal effect
Procedure, shortened: (§1)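 Read-out is fluorescence of a cyanine dye excluded from live cells that stains DNA of dead HepG2 cells, with signal proportional to cytotoxicity. Plates were read at 0, 8, 16, 24, 32 and 40 h after compound addition.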

[2] = qHTS RealTime-Glo MT Cell Viability Assay in HepG2 cells - 32 hour (AID 1224877); note: nearly all actives have a fitted effect of over 55% in size; note: potency is the fitted concentration of half-maximal effect
Procedure, shortened: (§2)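 qHTS, HepG2, 600 cells/well, RealTime-Glo (NanoLuc + prosubstrate) added with cells; 5 h preincubation; DMSO compound addition; 37 C; luminescence at 0/8/16/24/32/40 h.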

[3] = A CellTox Green Cytotoxicity Assay to monitor cytotoxicity in HepG2 cells - 24 hour (AID 1224878); note: nearly all actives have a fitted effect of over 45% in size; note: potency is the fitted concentration of half-maximal effect
Procedure, shortened: as §1

[4] = A CellTox Green Cytotoxicity Assay to monitor cytotoxicity in HepG2 cells - 40 hour (AID 1224879); note: potency is the fitted concentration of half-maximal effect; nearly all actives have a fitted effect of over 40% in size
Procedure, shortened: as §1

[5] = qHTS RealTime-Glo MT Cell Viability Assay in HEK293 cells - 0 hour (AID 1224880); note: potency is the fitted concentration of half-maximal effect; nearly all actives have a fitted effect of over 45% in size
Procedure, shortened: (§3)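 Cells were seeded together with NanoLuc luciferase and a prosubstrate that viable cells reduce to a luciferase substrate. After a 5 h incubation at 37 C/5% CO2, compounds were added and luminescence was measured repeatedly during 40 h of treatment.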

[6] = A CellTox Green Cytotoxicity Assay to monitor cytotoxicity in HEK293 cells - 32 hour (AID 1224881); note: nearly all actives have a fitted effect of over 40% in size; note: potency is the fitted concentration of half-maximal effect
Procedure, shortened: (§4)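 Nonlytic real-time cytotoxicity: HEK293 + CellTox Green reagent plated, 5 h preincubation, pintool compound addition (23 nL in DMSO), 37 C for 40 h, fluorescence measured at successive time points.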

[7] = A CellTox Green Cytotoxicity Assay to monitor cytotoxicity in HepG2 cells - 0 hour (AID 1224882); note: nearly all actives have a fitted effect of over 35% in size
Procedure, shortened: as §1

[8] = A CellTox Green Cytotoxicity Assay to monitor cytotoxicity in HepG2 cells - 32 hour (AID 1224883); note: nearly all actives have a fitted effect of over 50% in size; note: potency is the fitted concentration of half-maximal effect
Procedure, shortened: as §1

[9] = A CellTox Green Cytotoxicity Assay to monitor cytotoxicity in HEK293 cells - 8 hour (AID 1224884); note: nearly all actives have a fitted effect of over 35% in size; note: potency is the fitted concentration of half-maximal effect
Procedure, shortened: as §4

[10] = qHTS RealTime-Glo MT Cell Viability Assay in HepG2 cells - 16 hour (AID 1224885); note: nearly all actives have a fitted effect of over 50% in size; note: potency is the fitted concentration of half-maximal effect
Procedure, shortened: as §2

[11] = qHTS RealTime-Glo MT Cell Viability Assay in HEK293 cells - 24 hour (AID 1224886); note: nearly all actives have a fitted effect of over 50% in size; note: potency is the fitted concentration of half-maximal effect
Procedure, shortened: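 Assay medium contained NanoLuc luciferase plus cell-permeant prosubstrate, added with HEK293 cells at 600 cells/well. After 5 h at 37 C/5% CO2 compounds were added; plates stayed at 37 C for 40 h with serial luminescence reads.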

[12] = qHTS RealTime-Glo MT Cell Viability Assay in HEK293 cells - 8 hour (AID 1224887); note: potency is the fitted concentration of half-maximal effect; nearly all actives have a fitted effect of over 50% in size
Procedure, shortened: as §3

[13] = A CellTox Green Cytotoxicity Assay to monitor cytotoxicity in HEK293 cells - 16 hour (AID 1224888); note: nearly all actives have a fitted effect of over 35% in size; note: potency is the fitted concentration of half-maximal effect
Procedure, shortened: as §4

[14] = qHTS RealTime-Glo MT Cell Viability Assay in HepG2 cells - 0 hour (AID 1224889); note: nearly all actives have a fitted effect of over 50% in size; note: potency is the fitted concentration of half-maximal effect
Procedure, shortened: as §2

[15] = qHTS assay to identify small molecule antagonists of the estrogen receptor alpha (ER-alpha) signaling pathway using the BG1 cell line in the presence of 0.1 nM 17-beta-estradiol - cell viability counter screen (AID 1259241); note: nearly all actives have a fitted effect of over 40% in size; note: potency is the fitted concentration of half-maximal effect
Procedure, shortened: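 Estradiol-stimulated (0.1 nM) VM7Luc4E2 cells exposed to compounds 22 hr; viability measured by fluorescence of cleaved CellTiter-Fluor substrate after 30 min.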

[16] = qHTS assay to identify small molecule antagonists of the androgen receptor (AR) signaling pathway using the MDA cell line in the presence of 0.5 nM R1881 - cell viability counter screen (AID 1259242); note: nearly all actives have a fitted effect of over 45% in size; note: potency is the fitted concentration of half-maximal effect
Procedure, shortened: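 Counter screen for cytotoxicity run in the same wells as the AR antagonist reporter screen: MDA-kb2 cells were treated 16 hr with test compounds and 0.5 nM R1881, then live-cell protease activity was measured by fluorescence.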

[17] = molecular target: Androgen receptor (Homo sapiens) (UniProt P10275); assay: qHTS assay to identify small molecule antagonists of the androgen receptor (AR) signaling pathway using the MDA cell line in the presence of 0.5 nM R1881 (AID 1259243)
Procedure, shortened: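 Luciferase luminescence is the read-out: compounds are tested for suppressing 0.5 nM R1881-driven MMTV reporter activity in MDA-kb2 cells after 16 hr at 37C.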

[18] = molecular target: Estrogen receptor (Homo sapiens) (UniProt P03372); assay: qHTS assay to identify small molecule antagonists of the estrogen receptor alpha (ER-alpha) signaling pathway using the BG1 cell line in the presence of 0.1 nM 17-beta-estradiol (AID 1259244); note: nearly all actives have a fitted effect of over 50% in size; note: potency is the fitted concentration of half-maximal effect
Procedure, shortened: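 Cells: VM7Luc4E2, endogenous ER-alpha, 4x ERE-luc stable. Pre-culture 5 d, phenol red-free, charcoal-stripped FBS. Plated 24 h, compound + E2 0.1 nM final, 22 h 37C/5% CO2. Readout ONE-Glo luminescence.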

[19] = A CellTox Green Cytotoxicity Assay to monitor cytotoxicity in HepG2 cells - 8 hour (AID 1224890); note: nearly all actives have a fitted effect of over 45% in size; note: potency is the fitted concentration of half-maximal effect
Procedure, shortened: as §1

Sequence of Estrogen receptor (Homo sapiens) (P03372 whole entry, looked up): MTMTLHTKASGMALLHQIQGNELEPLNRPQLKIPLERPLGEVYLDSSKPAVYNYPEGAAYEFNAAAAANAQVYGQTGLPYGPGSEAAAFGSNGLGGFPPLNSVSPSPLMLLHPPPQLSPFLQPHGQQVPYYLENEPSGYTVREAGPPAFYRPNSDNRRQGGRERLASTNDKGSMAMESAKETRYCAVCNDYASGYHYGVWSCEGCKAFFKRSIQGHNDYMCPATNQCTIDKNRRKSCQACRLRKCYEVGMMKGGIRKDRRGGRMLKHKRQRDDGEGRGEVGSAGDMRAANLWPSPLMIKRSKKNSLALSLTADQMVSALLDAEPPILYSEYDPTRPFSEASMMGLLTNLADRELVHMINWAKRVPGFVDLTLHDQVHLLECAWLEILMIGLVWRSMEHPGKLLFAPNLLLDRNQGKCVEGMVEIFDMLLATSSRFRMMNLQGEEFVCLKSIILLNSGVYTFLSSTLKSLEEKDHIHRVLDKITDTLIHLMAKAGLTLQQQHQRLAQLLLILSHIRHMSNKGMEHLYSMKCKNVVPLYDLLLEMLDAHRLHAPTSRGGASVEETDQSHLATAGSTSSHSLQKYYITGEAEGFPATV
Sequence of Androgen receptor (Homo sapiens) (P10275 whole entry, looked up): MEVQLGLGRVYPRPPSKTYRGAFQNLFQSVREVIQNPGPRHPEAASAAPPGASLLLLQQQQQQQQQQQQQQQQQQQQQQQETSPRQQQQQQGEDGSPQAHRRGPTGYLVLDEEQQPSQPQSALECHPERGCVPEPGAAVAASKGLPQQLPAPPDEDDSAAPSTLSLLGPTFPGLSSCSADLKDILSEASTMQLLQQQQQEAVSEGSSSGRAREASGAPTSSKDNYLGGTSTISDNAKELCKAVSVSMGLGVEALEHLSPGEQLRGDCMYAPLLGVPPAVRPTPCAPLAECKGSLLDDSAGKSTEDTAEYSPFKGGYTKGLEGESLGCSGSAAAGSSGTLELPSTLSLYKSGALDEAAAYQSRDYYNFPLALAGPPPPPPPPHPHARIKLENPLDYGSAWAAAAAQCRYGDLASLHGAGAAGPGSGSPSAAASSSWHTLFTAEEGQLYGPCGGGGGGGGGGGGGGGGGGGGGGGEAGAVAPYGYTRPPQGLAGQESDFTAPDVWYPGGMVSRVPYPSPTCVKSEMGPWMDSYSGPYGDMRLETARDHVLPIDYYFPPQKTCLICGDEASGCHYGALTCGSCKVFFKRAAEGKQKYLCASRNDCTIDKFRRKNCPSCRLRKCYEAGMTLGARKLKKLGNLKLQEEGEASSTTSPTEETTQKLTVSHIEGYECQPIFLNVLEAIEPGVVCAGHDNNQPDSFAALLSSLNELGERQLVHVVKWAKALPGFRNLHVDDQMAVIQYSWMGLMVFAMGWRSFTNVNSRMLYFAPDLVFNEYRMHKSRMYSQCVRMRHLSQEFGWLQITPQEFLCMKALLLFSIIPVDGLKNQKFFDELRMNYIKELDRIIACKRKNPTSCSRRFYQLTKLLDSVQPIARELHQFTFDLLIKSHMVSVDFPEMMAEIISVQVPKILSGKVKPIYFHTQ

SMILES	Potency [1]	Potency [2]	Potency [3]	Potency [4]	Potency [5]	Potency [6]	Potency [7]	Potency [8]	Potency [9]	Potency [10]	Potency [11]	Potency [12]	Potency [13]	Potency [14]	Potency [15]	Potency [16]	Potency [17]	Potency [18]	Potency [19]
Cc1ccc(S(=O)(=O)C(I)I)cc1	54.9 µM (active)	11 µM (active)	49 µM (active)	24.5 µM (active)	0.616 µM (active)	24.5 µM (active)	inactive	43.6 µM (active)	49 µM (active)	11 µM (active)	12.3 µM (active)	24.5 µM (active)	43.6 µM (active)	12.3 µM (active)	77 µM (active)	48.6 µM (active)	15.4 µM (active)	13.7 µM (active)	
Nc1ccc(Cl)c([N+](=O)[O-])c1	inactive	inactive	inactive			inactive	inactive	inactive	inactive	inactive	inactive		inactive	inactive	inactive	inactive	24.3 µM (active)		inactive
CCCCCCCCCC[N+](C)(CCCCCCCCCC)CCC[Si](OC)(OC)OC	43.6 µM (active)	49 µM (active)	21.9 µM (active)	19.5 µM (active)		24.5 µM (active)	inactive	21.9 µM (active)		49 µM (active)	24.5 µM (active)	19.5 µM (active)	49 µM (active)	inactive	inactive			inactive	43.6 µM (active)
O=C1C=CC(=O)N1c1cccc(N2C(=O)C=CC2=O)c1	13.8 µM (active)	15.5 µM (active)	12.3 µM (active)	12.3 µM (active)			inactive	11 µM (active)	inactive	15.5 µM (active)	11 µM (active)	19.5 µM (active)			68.6 µM (active)	61.1 µM (active)	61.1 µM (active)	61.1 µM (active)	17.4 µM (active)
